In PubChem BioAssay (NCATS):
Inconclusive results are not listed. Active and inactive are the calls of the source. The call rests on the fitted dose curve; in most records, active means well fitted curve in the direction sought with a large enough effect; inconclusive means small, poorly fitted or top-dose-only effect, or another doubt; inactive means no such curve, though single readings can be large; an effect the other way counts as inactive or inconclusive.

How the values were obtained:
[1] = qHTS of pediatric cancer cell lines to identify multiple opportunities for drug repurposing: Primary screen for NB-EBc1 cells (AID 1347095);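 further: plate controls were DMSO neutral control for no effect and bortezomib for full effect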
In short: (§1)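 Quantitative HTS format: each compound titrated (MIPE 11 points from 0.78 nM, NPC 8 points from 0.59 nM) onto cells plated 5 hours earlier. After 48 h at 37 degrees C, CellTiter-Glo luminescence was recorded.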

[2] = qHTS of pediatric cancer cell lines to identify multiple opportunities for drug repurposing: Primary screen for U-2 OS cells (AID 1347096);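 further: plate controls were DMSO wells for no effect and bortezomib positive control wells for full effect; nearly all actives have a fitted effect of over 50% in size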
In short: (§2)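 Cells (500-1,000/well) in growth media were settled 5 h at 37 degrees C, then given compounds for 48 h. Viability was read as CellTiter-Glo luminescence. Primary runs used MIPE at 11 points (0.78 nM-46 µM) and NPC at 8 points (0.59 nM-46 µM); follow-ups used 11 points.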

[3] = qHTS of pediatric cancer cell lines to identify multiple opportunities for drug repurposing: Primary screen for Saos-2 cells (AID 1347097); further: on the % scale 0 is the no-effect control and ±100 the full control effect; nearly all actives have a fitted effect of over 40% in size
In short: as §1

[4] = qHTS of pediatric cancer cell lines to identify multiple opportunities for drug repurposing: Primary screen for SK-N-SH cells (AID 1347098);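 further: DMSO served as neutral control and bortezomib at 2.3 µM as positive control; on the % scale 0 is the no-effect control and ±100 the full control effect; nearly all actives have a fitted effect of over 65% in size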
In short: (§3)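 Cells (500-1,000/well) rested 5 h, then received compounds for 48 h; metabolically active cells were measured by CellTiter-Glo luminescence. Final concentrations spanned up to 46 µM (MIPE, 11-point) or 0.59 nM-46 µM (NPC, 8-point) in primary screens, 11-point in follow-ups.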

[5] = qHTS of pediatric cancer cell lines to identify multiple opportunities for drug repurposing: Primary screen for NB1643 cells (AID 1347099);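 further: plate controls were DMSO neutral control for no effect and bortezomib positive control for full effect; nearly all actives have a fitted effect of over 50% in size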
In short: as §1

[6] = qHTS of pediatric cancer cell lines to identify multiple opportunities for drug repurposing: Primary screen for LAN-5 cells (AID 1347100);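 further: plate controls were DMSO neutral control for no effect and bortezomib positive control for full effect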
In short: as §2

[7] = qHTS of pediatric cancer cell lines to identify multiple opportunities for drug repurposing: Primary screen for BT-12 cells (AID 1347101);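 further: plate controls were DMSO for no effect and bortezomib positive control for full effect; nearly all actives have a fitted effect of over 25% in size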
In short: as §3

[8] = qHTS of pediatric cancer cell lines to identify multiple opportunities for drug repurposing: Primary screen for Rh18 cells (AID 1347102); further: on the % scale 0 is the no-effect control and ±100 the full control effect; nearly all actives have a fitted effect of over 65% in size
In short: as §2

[9] = qHTS of pediatric cancer cell lines to identify multiple opportunities for drug repurposing: Primary screen for OHS-50 cells (AID 1347103);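 further: plate controls were DMSO neutral control for no effect and bortezomib positive control for full effect; nearly all actives have a fitted effect of over 40% in size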
In short: as §3

[10] = qHTS of pediatric cancer cell lines to identify multiple opportunities for drug repurposing: Primary screen for RD cells (AID 1347104);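 further: plate controls were DMSO for no effect and bortezomib for full effect; nearly all actives have a fitted effect of over 55% in size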
In short: as §1

[11] = qHTS of pediatric cancer cell lines to identify multiple opportunities for drug repurposing: Primary screen for MG 63 (6-TG R) cells (AID 1347105); further: on the % scale 0 is the no-effect control and ±100 the full control effect; nearly all actives have a fitted effect of over 50% in size
In short: as §1

[12] = qHTS of pediatric cancer cell lines to identify multiple opportunities for drug repurposing: Primary screen for control Hh wild type fibroblast cells (AID 1347106);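 further: series mostly up to about 46 µM; on the % scale 0 is the no-effect control and ±100 the full control effect; a drop in luminescence marks cytotoxicity and a rise apparent proliferation; nearly all actives have a fitted effect of over 55% in size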
In short: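 Viability after 48 h compound treatment at 37C, 500-1,000 cells/well, read as ATP luminescence with CellTiter-Glo. Primary screens used 11-point (MIPE, 0.78 nM-46 µM) or 8-point (NPC, 0.59 nM-46 µM) final concentrations; follow-up screens used 11-point dilutions.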

[13] = qHTS of pediatric cancer cell lines to identify multiple opportunities for drug repurposing: Primary screen for Rh30 cells (AID 1347107); further: series mostly up to about 46 µM; on the % scale 0 is the no-effect control and ±100 the full control effect; nearly all actives have a fitted effect of over 75% in size
In short: as §2

[14] = qHTS of pediatric cancer cell lines to identify multiple opportunities for drug repurposing: Primary screen for Rh41 cells (AID 1347108);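 further: series mostly up to about 46 µM; luminescence drop marks cytotoxic hits; nearly all actives have a fitted effect of over 70% in size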
In short: as §1

CC(=O)Nc1c(I)c(NC(C)=O)c(I)c(C(=O)O)c1I
inactive: Potency [1] | Potency [2] | Potency [3] | Potency [4] | Potency [5] | Potency [6] | Potency [7] | Potency [8] | Potency [9] | Potency [10] | Potency [11] | Potency [12] | Potency [13] | Potency [14]

O=c1[nH]c2ccccc2c(=O)n1CCCl
inactive: Potency [1] | Potency [2] | Potency [3] | Potency [4] | Potency [5] | Potency [6] | Potency [7] | Potency [8] | Potency [9] | Potency [10] | Potency [11] | Potency [12] | Potency [13] | Potency [14]

O=C(CCCl)NCc1ccccc1
inactive: Potency [1] | Potency [2] | Potency [3] | Potency [4] | Potency [5] | Potency [6] | Potency [7] | Potency [8] | Potency [9] | Potency [10] | Potency [11] | Potency [12] | Potency [13] | Potency [14]

Cc1cc(C(C)(C)C)c(O)c(C(C)(C)C)c1
inactive: Potency [1] | Potency [2] | Potency [3] | Potency [4] | Potency [5] | Potency [6] | Potency [7] | Potency [8] | Potency [9] | Potency [10] | Potency [11] | Potency [12] | Potency [13] | Potency [14]

O=C(O)CNC(=O)CNC(=O)CNC(=O)CSC(=O)c1ccccc1
inactive: Potency [1] | Potency [2] | Potency [3] | Potency [4] | Potency [5] | Potency [6] | Potency [7] | Potency [8] | Potency [9] | Potency [10] | Potency [11] | Potency [12] | Potency [13] | Potency [14]

CC(=O)N(CC(O)CO)c1c(I)c(C(=O)NCCO)c(I)c(C(=O)NCC(O)CO)c1I (stereo not drawn)
inactive: Potency [1] | Potency [2] | Potency [3] | Potency [4] | Potency [5] | Potency [6] | Potency [7] | Potency [8] | Potency [9] | Potency [11] | Potency [12] | Potency [13] | Potency [14]

O=C(O)[C@H](O)[C@@H](O)[C@H](O[C@@H]1O[C@H](CO)[C@H](O)[C@H](O)[C@H]1O)[C@H](O)CO
inactive: Potency [1] | Potency [2] | Potency [3] | Potency [4] | Potency [5] | Potency [6] | Potency [7] | Potency [8] | Potency [9] | Potency [11] | Potency [12] | Potency [14]

CC(C)(C)C(=O)OCOC(=O)C1N2C(=O)CC2S(=O)(=O)C1(C)C (stereo not drawn)
inactive: Potency [1] | Potency [2] | Potency [3] | Potency [4] | Potency [5] | Potency [6] | Potency [7] | Potency [8] | Potency [9] | Potency [10] | Potency [11] | Potency [13] | Potency [14]

CC1CN(c2cc3c(cc2F)c(=O)c(C(=O)O)cn3-c2ccc(F)cc2F)CCN1 (stereo not drawn)
inactive: activity change, negative = cytotoxic [1] 50.8% [at 4.84 µM] | activity change, negative = cytotoxic [2] -4.99% [at 4.84 µM] | activity change, negative = cytotoxic [3] 39.6% [at 4.84 µM] | activity change, negative = cytotoxic [4] -4.88% [at 6 µM] | activity change, negative = cytotoxic [5] -5.39% [at 4.84 µM] | activity change, negative = cytotoxic [6] 1.81% [at 4.84 µM] | activity change, negative = cytotoxic [7] -6.89% [at 6.03 µM] | activity change, negative = cytotoxic [8] -0.484% [at 4.84 µM] | activity change, negative = cytotoxic [9] 83% [at 6.18 µM] | activity change, negative = cytotoxic [11] 29.5% [at 4.84 µM] | activity change, negative = cytotoxic [12] -8.43% [at 4.84 µM] | activity change, negative = cytotoxic [13] 5.93% [at 4.84 µM] | activity change, negative = cytotoxic [14] 11.4% [at 4.84 µM]

O=C(O)[C@@H](O)[C@H](O)[C@H](O)[C@@H](O)C(=O)O
inactive: Potency [1] | Potency [2] | Potency [3] | Potency [4] | Potency [5] | Potency [6] | Potency [7] | Potency [8] | Potency [9] | Potency [10] | Potency [13] | Potency [14]

Cc1c(F)cc2c(=O)c(C(=O)O)cn3c2c1CCC3C (stereo not drawn)
inactive: Potency [1] | Potency [2] | Potency [3] | Potency [4] | Potency [5] | Potency [6] | Potency [7] | Potency [8] | Potency [9] | Potency [11] | Potency [12] | Potency [13] | Potency [14]

Cc1sccc1Br
inactive: Potency [1] | Potency [2] | Potency [3] | Potency [4] | Potency [5] | Potency [6] | Potency [7] | Potency [8] | Potency [9] | Potency [10] | Potency [11] | Potency [12] | Potency [14]

CN(C(=O)C(Cl)Cl)c1ccc(OC(=O)c2ccco2)cc1
inactive: Potency [1] | Potency [2] | Potency [3] | Potency [4] | Potency [5] | Potency [6] | Potency [7] | Potency [8] | Potency [9] | Potency [11] | Potency [12] | Potency [13] | Potency [14]

CN1Cc2cc(C(=O)N3CCC(C4CCNCC4)CC3)ccc2N[C@@H](CC(=O)O)C1=O
inactive: Potency [1] | Potency [2] | Potency [3] | Potency [4] | Potency [5] | Potency [6] | Potency [7] | Potency [8] | Potency [9] | Potency [11] | Potency [13] | Potency [14]

NCC(=O)O
inactive: Potency [1] | Potency [2] | Potency [3] | Potency [4] | Potency [5] | Potency [6] | Potency [7] | Potency [8] | Potency [9] | Potency [10] | Potency [11] | Potency [13] | Potency [14]

CC1c2ccccc2CN1NC(=O)c1ccc(Cl)c(S(N)(=O)=O)c1 (stereo not drawn)
inactive: Potency [1] | Potency [2] | Potency [3] | Potency [4] | Potency [5] | Potency [6] | Potency [7] | Potency [8] | Potency [9] | Potency [10] | Potency [11] | Potency [14]

COc1ccc2c(c1)c(CC(=O)OC/C=C(\C)CC/C=C(\C)CCC=C(C)C)c(C)n2C(=O)c1ccc(Cl)cc1
inactive: Potency [1] | Potency [2] | Potency [3] | Potency [4] | Potency [5] | Potency [6] | Potency [7] | Potency [8] | Potency [9] | Potency [10] | Potency [11] | Potency [13] | Potency [14]

CCN1CCN(C(=O)N[C@@H](C(=O)N[C@@H]2C(=O)N3[C@@H]2SC(C)(C)[C@H]3C(=O)O)c2ccccc2)C(=O)C1=O
inactive: Potency [1] | Potency [2] | Potency [3] | Potency [4] | Potency [5] | Potency [6] | Potency [7] | Potency [8] | Potency [9] | Potency [11] | Potency [12] | Potency [13] | Potency [14]

CCC(C(=O)NC(=O)NC(C)=O)c1ccccc1 (stereo not drawn)
inactive: Potency [1] | Potency [2] | Potency [3] | Potency [4] | Potency [5] | Potency [6] | Potency [7] | Potency [8] | Potency [9] | Potency [10] | Potency [12] | Potency [13] | Potency [14]
